These results are taken from PubChem BioAssay AID434970 (Sanford-Burnham Center for Chemical Genomics, 2010).

In all, about 11,000 compounds went through this assay and about 310 (2.8%) were called active. No stated cut-off is given here; in the data, active means activity change below about -85%; inactive means the rest. The sample as a whole holds a higher share of actives than the screen did.

This test has as its system intestinal alkaline phosphatase [Mus musculus]. The experiment in a line: activators of mouse IAP, confirmation, biochemical, luminescence, single concentration (AID 434970). Conditions: purified mouse IAP, CDP-Star luminescence, 30 min, at 10 µM; activation factor: measured here: IAP activation factor, stronger effect = higher value; activity change, negative = activation: stronger effect = lower value.
Turning to `CCCOc1ccc(Oc2cc(C)nc(SC)n2)nn1`, the activation factor came to 1.01 and the activity change, negative = activation was -1% (inactive).
For `CCOC(=O)CNC(=O)Nc1cccc(Cl)c1C` the same measures were 1.04 and -4.45% (inactive).
With `C/C(=N\OCC(=O)N/N=C/c1ccccc1O)c1cccs1`, the activation factor amounted to 1.01 and the activity change, negative = activation was -1.25% (inactive).
`CCOC(=O)c1ccc(NC(=S)NCCc2ccccc2F)cc1`: the activation factor is 1.3 and the activity change, negative = activation is -29.6% (inactive).
As for `O=C(Nc1ccc(Br)cc1)Nc1ccccc1Cl`, the activation factor came out at 1.39 and the activity change, negative = activation is -39.4% (inactive).
For `CCOc1ccccc1NC(=O)N1C2CCCC1CC(NC(=O)C1CC1)C2` (stereo unspecified) the same measures were 1.05 and -5.1% (inactive).
For `C#CCOCCOCCOCCNc1nc(N2CCN(C(=O)CCCCCCCCCCNC(=O)[C@H]([C@@H](C)CC)n3cc(CCCCN=C(N)N)nn3)CC2)nc(N2CCN(C(=O)CCCCCCCCCCNC(=O)[C@H](CO)n3cc(CCCSC)nn3)CC2)n1` the same measures were 15.4 and -1440% (active).
With `Cc1ccccc1NC(=S)NC(NC(=O)COc1ccccc1)C(Cl)(Cl)Cl` (stereo unspecified), the activation factor is 1.73 and the activity change, negative = activation is -73% (inactive).
For `COc1ccc(NC(=O)C2CCN(c3nc(C)cc(C)n3)CC2)cc1` the same measures were 0.96 and 4.05% (inactive).
In the case of `O=C(CC(Nc1ccc(F)cc1)C(=O)O)c1ccccc1` (stereo unspecified), the activation factor is 0.959 and the activity change, negative = activation is 4.1% (inactive).
As for `COC(=O)c1ccccc1NC(=O)CCS(=O)(=O)c1ccc(Br)s1`, the activation factor is 1.05 and the activity change, negative = activation is -5% (inactive).
For `COc1cccc(N=c2oc3ccc(OC)cc3cc2-c2nc3ccccc3[nH]2)c1` the same measures were 1.03 and -2.7% (inactive).
For `O=C(NCc1ccncc1)c1nnc(Cc2c(F)cccc2Cl)o1` the same measures were 0.951 and 4.9% (inactive).
For `O=C(Nc1cccc(-c2cccc(F)c2)c1)C1CCN(C2CCC2)CC1` the same measures were 2.55 and -155% (active).
On to `Cc1cc(NCCCn2ccnc2)n2c(nc3ccccc32)c1C#N`, for which the activation factor was found to be 1.02 and the activity change, negative = activation is -2.25% (inactive).
For `O=C(Cn1cnc2c(NCc3ccccc3)ncnc21)NCc1ccc2[nH]ccc2c1` the same measures were 1.1 and -9.85% (inactive).
For `CC[C@H](C)[C@@H](C(=O)NCCCCCCCCCCC(=O)N1CCN(C(=O)OC(C)(C)C)CC1)n1cc(CCCCCNC(=O)OC(C)(C)C)nn1` the same measures were 1.52 and -51.8% (inactive).
Regarding `COc1ccc(NC(=O)Nc2ccc3c(c2)N(C)C(=O)CS3)cc1Cl`, the activation factor was determined as 1.91 and the activity change, negative = activation was -90.9% (inactive).
For the compound `S=c1[nH]nc(CSc2nc3ccccc3s2)n1Cc1ccccc1`, the activation factor was 1.1 and the activity change, negative = activation is -10.1% (inactive).
Consider `O=C(CSc1ncn[nH]1)CSc1ncn[nH]1`, for which the activation factor is 0.517 and the activity change, negative = activation is 48.3% (inactive).
For `CN1CCN(S(=O)(=O)c2ccc(SCCOc3ccccc3)nc2)CC1` the same measures were 0.96 and 4% (inactive).
As for `CCn1nnnc1SCC(=O)Nc1cc(C)on1`, the activation factor was 0.966 and the activity change, negative = activation was 3.35% (inactive).
For `COC(=O)C[C@H](NC(=O)Cn1cnc2c(NCc3ccccc3)ncnc21)C(=O)OC` the same measures were 0.97 and 2.95% (inactive).
For `COc1ccc(CNC(=O)C[C@H]2C[C@H](C(=O)N3CCOCC3)[C@@]3(CCC4CCCC4)c4[nH]c5cc(CCC(=O)N(C)C)ccc5c4CCN3C2=O)cc1OC` the same measures were 1.07 and -6.85% (inactive).
For `Cn1c(=O)c2c(nc(SCC(=O)N3CCCCCC3)n2C)n(C)c1=O` the same measures were 1.08 and -7.85% (inactive).
With `CCCc1[nH]nc2c1C(Cc1ccccc1)C(C#N)=C(N)O2` (stereo unspecified), the activation factor amounted to 0.921 and the activity change, negative = activation is 7.85% (inactive).
For `Cc1ccc(NC(=O)NC2(C(=O)NCc3ccccc3)CCCCC2)cc1` the same measures were 2.31 and -131% (active).
For `CCCN1C2CCCC1CC(NC(=O)c1cc(OC)c(OC)c(OC)c1)C2` (stereo unspecified) the same measures were 0.893 and 10.7% (inactive).
For `COc1ccc(C2CC(c3ccccc3C(F)(F)F)=NN2c2ccc(S(N)(=O)=O)cc2)cc1` (stereo unspecified), the activation factor is 2.21 and the activity change, negative = activation is -121% (active).
For `COc1ccccc1NS(=O)(=O)c1ccc(C)c(C(N)=O)c1` the same measures were 0.925 and 7.5% (inactive).
For `O=C(Nc1cccc(C(F)(F)F)c1)NC1CCN(S(=O)(=O)c2ccc(F)cc2)CC1` the same measures were 1.81 and -81.5% (inactive).
For `COc1ccc2[nH]c3c(N4CC(C)OC(C)C4)ncnc3c2c1` (stereo unspecified) the same measures were 1.17 and -17.4% (inactive).
For the compound `COc1ccccc1C(CC(=O)Nc1ccc(Cl)cc1)c1ccc(OC(C)C)cc1` (stereo unspecified), the activation factor was determined as 1.91 and the activity change, negative = activation is -90.9% (active).
For `Cc1ccc(-c2nnc(SCC(=O)NNC(=O)COc3cccc4ccccc34)n2C)cc1` the same measures were 1.03 and -3.2% (inactive).
For `CCn1nc(C(=O)Nc2cccc(C(F)(F)F)c2)c(Cl)c1Cl` the same measures were 0.952 and 4.85% (inactive).
For `COc1cccc(N/C(C)=C/C(=O)c2ccc(Br)cc2)c1` the same measures were 1 and -0.05% (inactive).
As for `Cc1noc(C)c1COC(=O)C1COc2ccccc2O1` (stereo unspecified), the activation factor was determined as 1.08 and the activity change, negative = activation was -8.15% (inactive).
For `O=C1CC(N2CCN(c3ccccc3F)CC2)C(=O)N1c1ccc2c(c1)OCCO2` (stereo unspecified) the same measures were 0.964 and 3.6% (inactive).
In the case of `O=C(c1ccc(F)cc1)N1CCN(Cc2ccccc2Br)CC1`, the activation factor was found to be 0.984 and the activity change, negative = activation was 1.55% (inactive).
For `CC(NC(=O)CCSc1nc(-c2ccc3c(c2)OCO3)cc(C(F)(F)F)n1)c1ccccc1` (stereo unspecified), the activation factor was 0.978 and the activity change, negative = activation is 2.2% (inactive).
For the compound `CCc1ccc(NC(=O)C2CC(=O)N(C(C)C)C2)cc1` (stereo unspecified), the activation factor worked out at 0.925 and the activity change, negative = activation is 7.45% (inactive).
As for `CCCCC(=O)Nc1ccc(F)c(Cl)c1`, the activation factor was determined as 1.05 and the activity change, negative = activation is -5.3% (inactive).
For `CCC(C)NC(=O)Nc1ccc2c(c1)N(C)C(=O)c1ccccc1S2` (stereo unspecified) the same measures were 2 and -100% (active).
In the case of `Clc1ccc(-n2nnnc2-c2cnc(-c3ccncc3)nc2-c2cccs2)cc1`, the activation factor amounted to 0.877 and the activity change, negative = activation was 12.4% (inactive).
For `O=C(Nc1ccc(Cl)c(Cl)c1)Nc1cc(C(=O)N2CCOCC2)ccc1N1CCCCC1` the same measures were 2.67 and -167% (active).
For `CCc1ccccc1NC1=NCC(=O)N1Cc1ccccc1` the same measures were 1 and -0.1% (inactive).
For `Cc1ccc2c(c1)nnn2C1CCN(S(C)(=O)=O)CC1`, the activation factor stood at 0.904 and the activity change, negative = activation is 9.55% (inactive).
For `Cc1cc(C)cc(NC2=NC3(CCCCC3)N=C(N)N2)c1` the same measures were 3.22 and -222% (active).
For `C#CCOCCOCCOCCNc1nc(N2CCN(C(=O)CCCCCCCCCCNC(=O)Cn3cc(C[C@@H](C)O)nn3)CC2)nc(N2CCN(C(=O)CCCCCCCCCCNC(=O)[C@H](CCCCN)n3cc(C[C@@H](C)CC)nn3)CC2)n1` the same measures were 2.76 and -176% (active).
In the case of `Cc1sc2nc(SCC(=O)Nc3c(C)n(C)n(-c4ccccc4)c3=O)n(C)c(=O)c2c1C`, the activation factor is 0.771 and the activity change, negative = activation is 22.9% (inactive).
For `O=C(NCC1CCN(Cc2ccccc2Cl)CC1)Nc1cccc(Cl)c1` the same measures were 1.77 and -77.5% (inactive).
As to `CCCN1C(=O)c2ccc(C(=O)NC3CCCCC3)cc2C1=O`, the activation factor is 1.07 and the activity change, negative = activation was -6.9% (inactive).
For `Cc1ccc(NC(=O)CCn2nc(C)cc2C)cc1` the same measures were 1.12 and -11.6% (inactive).
For `CCNC(=O)C1CCN(S(=O)(=O)c2ccc(F)cc2)CC1` the same measures were 0.998 and 0.15% (inactive).
For `Cn1c(COc2ccc3ccccc3c2)nnc1SCC(=O)O` the same measures were 0.952 and 4.85% (inactive).
In the case of `Cc1cc(C)cc(NC(=O)Nc2cc(S(=O)(=O)N(C)C)ccc2C)c1`, the activation factor was determined as 3.43 and the activity change, negative = activation was -243% (active).
For `Cc1onc(-c2ccccc2)c1C(=O)NCc1ccccn1` the same measures were 0.956 and 4.35% (inactive).
In the case of `C=CCn1c(C)cc(C(=O)COC(=O)COc2ccccc2C#N)c1C`, the activation factor is 0.919 and the activity change, negative = activation was 8.05% (inactive).
For `CC[C@]1(C(=O)OC)[C@H]2C(=O)N(C)C(=O)[C@H]2[C@H]2CN(C)C(=NC3CCCCC3)N21`, the activation factor was determined as 0.984 and the activity change, negative = activation was 1.6% (inactive).
For `C#CCOCCOCCOCCNc1nc(N2CCN(C(=O)CCCCCCCCCCNC(=O)Cn3cc(CCCCCN)nn3)CC2)nc(N2CCN(C(=O)CCCCCCCCCCNC(=O)[C@H]([C@@H](C)CC)n3cc(CCCCCN)nn3)CC2)n1` the same measures were 3.67 and -267% (active).
Take `O=C1CN=C(Nc2ccccc2Cl)N1Cc1ccc2c(c1)OCO2`: the activation factor came to 1.07 and the activity change, negative = activation is -7.1% (inactive).
For `COc1ccccc1-c1nnc(SCCN2CCOCC2)n1-c1ccc(C)cc1` the same measures were 0.947 and 5.3% (inactive).
For `Cc1ccc(NC(=O)N2CCC(NC(=O)c3ccccc3C)CC2)cc1` the same measures were 0.993 and 0.7% (inactive).
Regarding `Cc1ccc(C)c(CN2CCC(CNC(=O)Nc3ccc(Cl)cc3)CC2)c1`, the activation factor was determined as 2.23 and the activity change, negative = activation was -123% (active).
In the case of `CN1CC(COCc2ccccc2)Oc2ccccc2S1(=O)=O` (stereo unspecified), the activation factor stood at 1.04 and the activity change, negative = activation is -4.4% (inactive).
As for `COc1cc(/C=C(\C#N)c2nc3ccc(C)cc3[nH]2)c([N+](=O)[O-])cc1OC`, the activation factor was 0.806 and the activity change, negative = activation was 19.4% (inactive).
For `O=C(Nc1ccc(Cl)cc1)Nc1ccc(N2CCOCC2)cc1` the same measures were 1.17 and -16.9% (inactive).
For the compound `C#CCOCCOCCOCCNc1nc(N2CCN(C(=O)CCCCCCCCCCNC(=O)[C@H]([C@@H](C)CC)n3cc(CCCCCN)nn3)CC2)nc(N2CCN(C(=O)CCCCCCCCCCNC(=O)[C@H]([C@@H](C)CC)n3cc(CCCCN=C(N)N)nn3)CC2)n1`, the activation factor is 15.6 and the activity change, negative = activation was -1460% (active).
For `COC(=O)c1c(NC(=O)c2ccccc2)sc(Cc2ccccc2)c1C` the same measures were 1 and -0.05% (inactive).
On to `O=C(CCl)Oc1ccc2occ(C(=O)c3cccs3)c2c1`, for which the activation factor was 0.89 and the activity change, negative = activation is 11% (inactive).
For `Cc1cc(NC(=O)CCC(=O)N(Cc2ccco2)C(C)(C)C(=O)NC2CCCCC2)no1` the same measures were 1.05 and -5.25% (inactive).
With `NC1=NC2(CCCCC2)N(c2ccc(F)cc2)C(N)=N1`, the activation factor stood at 0.95 and the activity change, negative = activation is 4.95% (inactive).
For `O=C(NOCc1ccccc1)c1ccccc1` the same measures were 0.948 and 5.2% (inactive).
Regarding `Cc1ccc(OCCn2cnc3c(N)ncnc32)cc1`, the activation factor was 0.932 and the activity change, negative = activation was 6.8% (inactive).
As for `S=c1[nH]ncn1/N=C/c1ccc(N2CCOCC2)cc1`, the activation factor was determined as 1 and the activity change, negative = activation is -0.35% (inactive).
For `CCOC(=O)C1=CNS(=O)(=O)NC1c1cccc(O)c1` (stereo unspecified) the same measures were 1.05 and -5.15% (inactive).
On to `COc1ccc(CN2CCC(n3nccc3NC(=O)CCc3ccccc3)CC2)c(C)c1C`, for which the activation factor came to 1.6 and the activity change, negative = activation is -60% (inactive).
Take `COc1ccc(CNC(=O)Nc2cccc(C(F)(F)F)c2)cc1OC`: the activation factor came to 2.21 and the activity change, negative = activation is -121% (active).
